A number with no mark means an inactive call. Inconclusive results are not listed. Active and inactive are the calls of the source. Calls follow the shape of the dose curve; as a rule, active = well fitted curve in the direction sought with a large enough effect; inconclusive = small, poorly fitted or top-dose-only effect, or another doubt; inactive = no such curve, though single readings can be large; an effect the other way counts as inactive or inconclusive.

Assay [1] has as its target Glutathione peroxidase 1 (Homo sapiens) (UniProt P07203). Nature of the assay: Primary qHTS Assay for Inhibitors of Recombinant Selenoprotein Glutathione Peroxidase 1 (GPX1) (AID 1845191). Also: nearly all actives have a fitted effect of over 65% in size. As to activity, negative = inhibition: % is scaled to controls: 0 for no effect and ±100 for the full control effect. The essentials: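 Recombinant GPX1 (10 nM final) was preincubated with compound for 30 min at room temperature, then reacted with 1 mM GSH, 0.5 mM CHP, 0.5 mM NADPH and 100 nM glutathione reductase; NADPH fluorescence (340/450 nm) was read at 0 and 15 min.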
For orientation: In qHTS, concentration-response curves come from the screen itself.

The target in assay [2] is Phospholipid hydroperoxide glutathione peroxidase GPX4 (Homo sapiens) (UniProt P36969). The assay is described as follows: Primary qHTS Assay for Inhibitors of Recombinant Selenoprotein Glutathione Peroxidase 4 (GPX4) (AID 1845192). Also: nearly all actives have a fitted effect of over 65% in size. As to activity change, negative = inhibition: series mostly up to about 50 µM; % is scaled to controls: 0 for no effect and ±100 for the full control effect. The essentials:
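GR-coupled readout: 100 nM GR, 1 mM GSH, 0.5 mM NADPH; NADPH fluorescence (ex 340/em 450 nm) read at t=0 and after 15 min RT. GPX4 200 nM, preincubated 30 min with compound; substrate 0.5 mM CHP.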

The target in assay [3] is Luciferin 4-monooxygenase (Photinus pyralis) (UniProt P08659). The assay is described as follows: Primary firefly luciferase (FLuc) qHTS assay for identification of artifact compounds. (AID 1845220). Also: nearly all actives have a fitted effect of over 60% in size.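 As to activity change, negative = inhibition: series mostly up to about 54 µM; plate controls were DMSO vehicle for no effect and no enzyme for full effect.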 The essentials: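 qHTS, 15 min compound preincubation with substrate (10 uM luciferin, 10 uM ATP) at RT, then 10 nM FLuc; 5 min; luminescence; % inhibition vs no-enzyme/DMSO controls, 4-parameter Hill fit.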

A short description of assay [4]: Primary fluorescence-based thiol-reactive (MSTI) qHTS assay for identification of artifact compounds. (AID 1845221). Also: nearly all actives have a fitted effect of over 65% in size. Also: potency is read from the fitted curve at half-maximal effect.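 As to activity change, negative = thiol reactive: series mostly up to about 54 µM; thiol-reactive compounds lower the probe fluorescence signal.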 The essentials:
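MSTI probe at 4 uM final in 2% DMSO/PBS pH 7.4; compounds, 1 h at room temperature in dark. Fluorescence Ex/Em 525/598 nm, normalised to Acetyl-MSTI and MSTI, fitted to 4-parameter Hill.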

Assay [5] has as its system Nanoluciferase (engineered Oplophorus gracilirostris luciferase). The assay is described as follows: Primary Nanoluciferase (NLuc) qHTS assay for identification of artifact compounds. (AID 1845222).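 Also: series mostly up to about 54 µM; 0% = DMSO and -100% = no enzyme.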 The essentials: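 Luminescence read-out of secreted NLuc in S16 cell conditioned medium (1:55); compounds tested with 15 min RT preincubation, then Nano-Glo substrate 1:100, 5 min. % inhibition vs no-enzyme and DMSO controls, 4-parameter Hill fit.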

Assay [6] in a line: Primary redox qHTS assay for identification of artifact compounds. (AID 1845223).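 Also: 0% = DMSO and 100% = reference compound.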 The essentials: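 Amplex Red (25 uM) and HRP (250 mU/mL) in HBSS, with compounds for 15 min, then 250 uM DTT for 30 min, room temperature, dark. Fluorescence 525/598 nm read; normalized to DMSO and 10 uM DA3003; Hill fit.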

Chain of Glutathione peroxidase 1 (Homo sapiens) (P07203 whole entry, looked up): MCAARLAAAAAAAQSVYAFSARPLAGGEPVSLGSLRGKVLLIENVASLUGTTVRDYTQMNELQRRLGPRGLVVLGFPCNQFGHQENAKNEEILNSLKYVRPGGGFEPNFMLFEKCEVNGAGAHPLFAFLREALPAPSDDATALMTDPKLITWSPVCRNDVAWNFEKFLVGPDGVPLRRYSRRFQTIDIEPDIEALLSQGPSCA
Chain of Phospholipid hydroperoxide glutathione peroxidase GPX4 (Homo sapiens) (P36969 whole entry, looked up): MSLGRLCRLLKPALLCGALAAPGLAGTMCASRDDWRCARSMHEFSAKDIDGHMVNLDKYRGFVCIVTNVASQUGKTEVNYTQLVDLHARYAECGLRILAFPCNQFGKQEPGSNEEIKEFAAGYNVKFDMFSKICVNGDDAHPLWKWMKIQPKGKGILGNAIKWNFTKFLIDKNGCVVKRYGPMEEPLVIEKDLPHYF

Regarding `COC(=O)C1=CO[C@@H](O[C@@H]2O[C@H](CO)[C@@H](O)[C@H](O)[C@H]2O)[C@@H]2[C@@H](C)[C@@H](O)C[C@H]12`, the Potency result in assay [1], in assay [2], in assay [3], in assay [4], in assay [5] and in assay [6] was “inactive” in each case.
In the case of `CC(=O)[C@@H]1CC[C@]2(C(=O)O)CC[C@]3(C)C(CCC4[C@@]5(C)CC[C@H](O)C(C)(C)C5CC[C@]43C)C12` (stereo partly drawn), the Potency result in assay [1], in assay [2], in assay [3], in assay [4], in assay [5] and in assay [6] was “inactive” throughout.
Regarding `O=C(NCc1ccc(OC(F)(F)F)cc1)C1c2ccccc2C(=O)N1C1CCOCC1` (stereo not drawn), the Potency result in assay [1], in assay [2], in assay [3], in assay [4], in assay [5] and in assay [6] was “inactive” throughout.
With `C=CC(C)(O)CC/C=C(\C)C(=O)OC1CC2(C(=O)O)CCC3(C)C(=CCC4C5(C)CCC(OC6OC(COC7OCC(O)C(O)C7O)C(O)C(OC7OCC(O)C(O)C7O)C6OC6OC(CO)C(O)C(O)C6OC6OCC(O)C(O)C6O)C(C)(C)C5CCC43C)C2CC1(C)C` (stereo not drawn), the outcome is “inactive [at 9.52 µM]” in assay [1] and “inactive [at 11.6 µM]” in assay [3]. Besides, in assay [2], the activity change, negative = inhibition is -6.88% [at 9.73 µM]. In assay [4], the activity change, negative = thiol reactive is 122% [at 11.5 µM]. In addition, the activity, negative = inhibition in assay [5] is 2.64% [at 11.6 µM]. Besides, the redox activity (% of DA3003) in assay [6] was 11.8% [at 11.5 µM].
For the molecule `Nc1nonc1C(=Nc1ccc(F)c(Cl)c1)NO`, the Potency entry in assay [1], in assay [2], in assay [3], in assay [4], in assay [5] and in assay [6] was “inactive” each time.
`OC[C@H]1O[C@@H](OCCc2ccc(O)cc2)[C@H](O)[C@@H](O)[C@@H]1O`: the Potency entry in assay [1], in assay [2], in assay [3], in assay [5] and in assay [6] was “inactive” in each case. The Potency in assay [4] was 11.9 µM (active).
As for `CC(C)(O)CNc1nc(Nc2ccnc(C(F)(F)F)c2)nc(-c2cccc(C(F)(F)F)n2)n1`, the Potency entry in assay [1], in assay [2], in assay [3], in assay [4], in assay [5] and in assay [6] was “inactive” in each case.
Regarding `CC(=O)O[C@@]1(C)C[C@@H](O)[C@]2(O)C=CO[C@@H](O[C@@H]3O[C@H](CO)[C@@H](O)[C@H](O)[C@H]3O)[C@@H]21`, the Potency result in assay [1], in assay [2], in assay [3], in assay [4], in assay [5] and in assay [6] was “inactive” in each case.
`CC1(C)CCC(C)(C)c2cc3c(cc21)Sc1ccccc1N=C3c1ccc(C(=O)O)cc1`: the Potency result in assay [1], in assay [2], in assay [3], in assay [4], in assay [5] and in assay [6] was “inactive” each time.
Turning to `COC1=CC(=O)O[C@@H](CCc2ccccc2)[C@@H]1O`, the Potency entry in assay [1], in assay [2], in assay [3], in assay [4], in assay [5] and in assay [6] was “inactive” each time.
On to `C=C1CCC2(OC1)OC1CC3C4CC=C5CC(O)CC(O[C@@H]6OC[C@@H](O)[C@H](O)[C@H]6O)C5(C)C4CCC3(C)C1(O)C2C` (stereo partly drawn), for which the Potency entry in assay [1], in assay [2], in assay [3], in assay [4], in assay [5] and in assay [6] was “inactive” each time.
Regarding `CC1(C)CCCC2(C)C1C(O)C=C(CO)C2(O)C(=O)O` (stereo not drawn), the Potency result in assay [1], in assay [2], in assay [3], in assay [4], in assay [5] and in assay [6] was “inactive” in each case.
For the molecule `O=S(=O)(Nc1ccc(C(O)(C(F)(F)F)C(F)(F)F)cc1)c1cccs1`, the Potency entry in assay [1], in assay [2], in assay [3], in assay [4], in assay [5] and in assay [6] was “inactive” in each case.
In the case of `Cc1cccc(-c2[nH]c(CNc3ccccc3F)nc2-c2ccc3ncnn3c2)n1`, the Potency entry in assay [1], in assay [2], in assay [3], in assay [4], in assay [5] and in assay [6] was “inactive” each time.
For the molecule `O=c1ccn([C@@H]2O[C@H](CO)[C@@H](O)[C@H]2O)c(=O)[nH]1`, the Potency result in assay [1], in assay [2], in assay [3], in assay [4], in assay [5] and in assay [6] was “inactive” each time.
In the case of `COc1cc(C)c(C(=O)O[C@H]2[C@@H](O)[C@H](n3ccc(=O)[nH]c3=O)O[C@@H]2CO)c(OC)c1`, the Potency entry in assay [1], in assay [2], in assay [3], in assay [4], in assay [5] and in assay [6] was “inactive” in each case.
`CC1=CC(=O)OC(C)(CC(C)(O)C(=O)O)C1` (stereo not drawn): the Potency result in assay [1], in assay [2], in assay [3], in assay [4], in assay [5] and in assay [6] was “inactive” throughout.
On to `C/C=C(\C)C(=O)O[C@@H](C)[C@H]1CC[C@]2(O)C3CCC4C[C@@H](OC5CC(OC)C(OC6CC(OC)C(OC7CC(OC)C(OC8OC(C)C(OC9OC(CO)C(O)C(O)C9O)C(OC)C8O)C(C)O7)C(C)O6)C(C)O5)CC[C@]4(C)C3[C@H](O)[C@@H](O)[C@]12C` (stereo partly drawn), for which the outcome in assay [1] is “inactive [at 9.52 µM]”; in assay [3], “inactive [at 11.6 µM]”. Moreover, in assay [2], the activity change, negative = inhibition is -0.387% [at 9.73 µM]. Moreover, the activity change, negative = thiol reactive in assay [4] is 94.5% [at 11.5 µM]. Moreover, the activity, negative = inhibition in assay [5] was 0.355% [at 11.6 µM]. Besides, the redox activity (% of DA3003) in assay [6] was 14% [at 11.5 µM].
